Among the test systems are SR leukemia; RPMI-8226 leukemia; OVCAR-8 ovarian; OVCAR-5 ovarian; OVCAR-4 ovarian; SK-OV-3 ovarian; IGROV1 ovarian; OVCAR-3 ovarian; HS 578T breast; T-47D breast; BT-549 breast; MDA-MB-435 melanoma; SW-620 colon; MCF7 breast; HCT-116 colon; HCC-2998 colon; KM12 colon; NCI/ADR-RES ovarian.
Holding throughout (assay): NCI-60 one-dose screen, 48 h (100 = growth as untreated, 0 = no growth, -100 = all killed)
What all share (settings): 10 µM unless noted

Compounds without any hit were thinned out: in the full panel of roughly 83,000, 20% have a hit.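 Note: values are percent growth. 100 is the growth of untreated cells, values between 100 and 0 indicate rising inhibition; between -100 and 0 indicates cell death.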 A number with no mark means an inactive call. Activity calls are given as the source filed them. How the source made its calls: active means growth percent below 10; inactive means the rest.

The source of these data is PubChem BioAssay (NCI).

Consider `CS(=O)(=O)Nc1cc(-c2ccc3ncnc(Nc4ccc(F)c(Cl)c4)c3c2)ccc1Cl`, for which the growth in the assay on SR leukemia was 35.1%; in the assay with RPMI-8226 leukemia, 37.4%; in the assay with OVCAR-8 ovarian it was 52%; with OVCAR-5 ovarian, 53.9%; in the assay with OVCAR-4 ovarian, 52.5%; in the assay with SK-OV-3 ovarian it was 17.7%. In addition, the growth in the assay on IGROV1 ovarian is -3.25% (active); in the assay on OVCAR-3 ovarian, 36.3%; with HS 578T breast, 18.9%; in the assay on T-47D breast, 12.2%; with BT-549 breast, 49.4%; in the assay on MDA-MB-435 melanoma, 58.2%. The growth was 75.4% in the assay on SW-620 colon; 23.9% in the assay on MCF7 breast; 59.5% with HCT-116 colon; 79.9% in the assay on HCC-2998 colon; 52.7% in the assay on KM12 colon.

`C=CC(=O)Nc1cccc(Oc2nccc(Nc3nnc(-c4ccc(Br)cc4)s3)n2)c1`: the growth with SR leukemia is 89.3%; in the assay on RPMI-8226 leukemia, 87.4%; in the assay with OVCAR-8 ovarian, 98.5%; in the assay on OVCAR-5 ovarian, 95.4%; in the assay with OVCAR-4 ovarian, 86.4%; in the assay on SK-OV-3 ovarian, 91%. In addition, the growth is 101% with IGROV1 ovarian; 102% in the assay with OVCAR-3 ovarian; 93.4% with HS 578T breast; 99.8% with NCI/ADR-RES ovarian; 109% in the assay on BT-549 breast; 94.3% with MDA-MB-435 melanoma. The growth is 96% with SW-620 colon; 70.8% in the assay with MCF7 breast; 98.9% in the assay with HCT-116 colon; 114% in the assay on HCC-2998 colon; 100% with KM12 colon.

For `COc1cc2c(cc1OCCCN1CCN(C(=S)SCCC(C#N)(c3ccccc3)c3ccccc3)CC1)N=C[C@@H]1CCCN1C2=O`, the growth with SR leukemia was -37.6% (active); with RPMI-8226 leukemia, -19.3% (active); with OVCAR-8 ovarian, -0.777% (active); with OVCAR-5 ovarian, -46.2% (active); in the assay on OVCAR-4 ovarian, -19.2% (active); in the assay on SK-OV-3 ovarian it was -7.04% (active). For the same compound, the growth was -89.4% (active) in the assay with IGROV1 ovarian; -89.3% (active) in the assay on OVCAR-3 ovarian; -54.4% (active) in the assay on HS 578T breast; 22.3% in the assay on NCI/ADR-RES ovarian; -89.7% (active) in the assay with BT-549 breast; -15.2% (active) in the assay on MDA-MB-435 melanoma. Further, the growth in the assay with SW-620 colon is -100% (active); in the assay with MCF7 breast, -86.1% (active); in the assay on HCT-116 colon, -93.5% (active); in the assay on HCC-2998 colon, -86.8% (active); in the assay on KM12 colon it was -75.1% (active).

For the compound `C/C(Cc1ccc(Cl)cc1)=C(\c1ccc(OCCN2CCCCCC2)cc1)c1ccc(OC(=O)c2ccccc2)cc1`, the growth in the assay with SR leukemia is -14.3% (active); in the assay on RPMI-8226 leukemia it was -24.6% (active); in the assay on OVCAR-8 ovarian, 34.5%; in the assay with OVCAR-5 ovarian, 68.7%; in the assay with OVCAR-4 ovarian, 36.6%; in the assay on SK-OV-3 ovarian, 86.9%. Moreover, the growth in the assay with IGROV1 ovarian was 24.4%; with OVCAR-3 ovarian, 59.1%; in the assay on HS 578T breast, 56%; with T-47D breast, 46.3%; in the assay on BT-549 breast, 56.2%; in the assay with MDA-MB-435 melanoma, 47.6%. Moreover, the growth was 37.3% in the assay with SW-620 colon; 9.46% (active) in the assay on MCF7 breast; -64.8% (active) in the assay on HCT-116 colon; 23.8% in the assay on HCC-2998 colon; 32% with KM12 colon.

As for `Cc1cccc(N2C(=O)/C(=C/C(Cl)=C/c3ccc([N+](=O)[O-])cc3)SC2=S)c1C`, the growth in the assay with SR leukemia is 2.55% (active); in the assay with RPMI-8226 leukemia, -13.1% (active); with OVCAR-8 ovarian, 9.93% (active); with OVCAR-5 ovarian it was 22.8%; in the assay on OVCAR-4 ovarian it was 19.8%; with SK-OV-3 ovarian, 72.7%. Also, the growth in the assay with IGROV1 ovarian was -40.5% (active); in the assay on OVCAR-3 ovarian it was -21.4% (active); in the assay with HS 578T breast it was 27.8%; with NCI/ADR-RES ovarian, 7.84% (active); in the assay on BT-549 breast, 3.15% (active); in the assay with MDA-MB-435 melanoma, 10.4%. The growth is 15.2% in the assay on MCF7 breast, -38.8% (active) in the assay with HCT-116 colon, 42% in the assay with HCC-2998 colon and 19.3% with KM12 colon.

On to `COc1ccc(-c2cn(Cc3cc4ccccc4s3)nn2)cc1OCCN1CCCCC1`, for which the growth is 1.37% (active) with SR leukemia; 28.5% with RPMI-8226 leukemia; 83.2% in the assay on OVCAR-8 ovarian; 80.5% in the assay with OVCAR-5 ovarian; 68.2% in the assay on OVCAR-4 ovarian; 93.1% with SK-OV-3 ovarian. Moreover, the growth in the assay on IGROV1 ovarian is 80.8%; in the assay with OVCAR-3 ovarian, 74.6%; with HS 578T breast, 51.3%; with NCI/ADR-RES ovarian, 75.4%; in the assay with BT-549 breast it was 74.8%; in the assay with MDA-MB-435 melanoma it was 69.6%. The growth with SW-620 colon was 90.9%; in the assay on MCF7 breast, 60.6%; with HCT-116 colon it was 75.9%; in the assay on HCC-2998 colon, 57.4%; in the assay with KM12 colon, 87%.

In the case of `COc1ccccc1/C=C/C(=O)Nc1ccc(F)cc1`, the growth in the assay with SR leukemia was 95%; in the assay on RPMI-8226 leukemia, 85.4%; in the assay on OVCAR-8 ovarian it was 100%; in the assay on OVCAR-5 ovarian, 108%; in the assay with OVCAR-4 ovarian, 86.8%; in the assay with SK-OV-3 ovarian it was 81.5%. Also, the growth with IGROV1 ovarian is 83.2%; in the assay with OVCAR-3 ovarian it was 104%; with HS 578T breast, 104%; in the assay with NCI/ADR-RES ovarian, 101%; in the assay with BT-549 breast, 108%; with MDA-MB-435 melanoma, 94%. Further, the growth in the assay on SW-620 colon was 103%; with MCF7 breast, 64.4%; with HCT-116 colon, 88.1%; with HCC-2998 colon, 111%; with KM12 colon it was 91.3%.

Consider `COc1ccc(-c2cc(-c3cc(OC)ccc3OC)nc(SCC(C)=O)c2C#N)cc1`, for which the growth in the assay with SR leukemia was 32.1%; in the assay with RPMI-8226 leukemia, 33.2%; in the assay with OVCAR-8 ovarian it was 80.8%; with OVCAR-5 ovarian, 84.1%; in the assay on OVCAR-4 ovarian it was 69.6%; with SK-OV-3 ovarian, 59.9%. Further, the growth was 83.9% in the assay on IGROV1 ovarian; 66.4% in the assay on OVCAR-3 ovarian; 76.1% with HS 578T breast; 57.9% with T-47D breast; 61% with BT-549 breast; 36.1% with MDA-MB-435 melanoma. Also, the growth in the assay on MCF7 breast is 70.6%; in the assay on HCT-116 colon, 74%; with HCC-2998 colon, 84.5%; in the assay on KM12 colon, 60.2%.

On to `Cc1ccc2c(/C=C/C(=O)c3cc(CN4CCOCC4)c(O)c4nc(C)ccc34)cc(CN3CCOCC3)c(O)c2n1`, for which the growth in the assay with SR leukemia was 6.56% (active); with RPMI-8226 leukemia, 2.37% (active); in the assay on OVCAR-8 ovarian it was 11.1%; with OVCAR-5 ovarian, 0.618% (active); with OVCAR-4 ovarian it was -74.3% (active); in the assay with SK-OV-3 ovarian, -1.75% (active). For the same compound, the growth was 2.95% (active) with IGROV1 ovarian; -13.2% (active) in the assay on OVCAR-3 ovarian; 29.6% in the assay on HS 578T breast; 9.26% (active) in the assay with T-47D breast; 12.8% in the assay with BT-549 breast; -62.6% (active) in the assay with MDA-MB-435 melanoma. Besides, the growth is 1.06% (active) with SW-620 colon; 4.69% (active) with MCF7 breast; -22.9% (active) in the assay on HCT-116 colon; 22.7% in the assay on HCC-2998 colon; -59.3% (active) in the assay with KM12 colon.
